The source of these data is PubChem BioAssay (Tox21).

Each structure is given as a SMILES string. Records with an inconclusive call do not appear. Values without a mark were called inactive. Activity calls are given as the source filed them. Calls follow the shape of the dose curve; as a rule, active = well fitted activation curve with a large enough effect in the repeat runs; inconclusive = weak or mixed curves; inactive = flat fitted curve, though single readings scatter.
% is scaled to controls: 0 for no effect and ±100 for the full control effect; potency is read from the fitted curve at half-maximal effect.

The assay concerns the target Nuclear receptor subfamily 1 group I member 2 (Homo sapiens) (UniProt O75469). The experiment in a line: Human pregnane X receptor (PXR) activation by small molecules, qHTS assay (AID 1346985). Also: nearly all actives have a fitted effect of over 40% in size. Conditions: DPX-2 HepG2 CYP3A4-luciferase, 24 h; series mostly up to 38.3 µM; activation: at the top concentration. In short, it runs like this:
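DPX-2 cells (HepG2 co-transfected with a PXR response element and a CYP3A4-promoter luciferase construct) were seeded at 2,000 per well, rested 5 hr at 37C, then exposed to DMSO-dissolved compounds for 24 hr. Activation was read as luciferase luminescence.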
For orientation: qHTS replaces the single test concentration by a dilution series.
Consider `Nc1ccccc1C(=O)O`, for which the “activation” value is -2.03%.

Turning to `O=[N+]([O-])c1ccccc1`, the “activation” value is 17.3%.

As for `C#CCN(C)[C@H](C)Cc1ccccc1`, the “activation” value is 15%.

Regarding `Clc1ccccc1Cl`, the “activation” value is 0.996%.

Consider `CC1OC(C)OC(C)O1` (stereo not given), for which the Potency entry is “inactive”.

`CCOC(=O)c1ccccc1C(=O)OCC`: the “activation” value was 7.46%.

Regarding `O=C(NC(=O)c1c(F)cccc1F)Nc1cc(Cl)c(OC(F)(F)C(F)C(F)(F)F)cc1Cl` (stereo not given), the “activation” value is 5.75%.

As to `C[C@]12CC[C@H]3[C@@H](CC[C@@]45O[C@@H]4C(O)=C(C#N)C[C@]35C)[C@@H]1CC[C@@H]2O`, the “activation” value is 6.91%.

In the case of `CC(C)=C[C@@H]1[C@@H](C(=O)OCc2coc(Cc3ccccc3)c2)C1(C)C`, the Potency is 22.4 µM (active).

Take `O=C(O)c1ccccn1`: the “activation” value is -4.49%.

For the molecule `O=c1n(Cl)c(=O)n(Cl)c(=O)n1Cl`, the “activation” value is -7.03%.

On to `O=[N+]([O-])c1ccc([As](=O)(O)O)cc1`, for which the “activation” value was -5.49%.

For `CN(C)[C@@H]1C(=O)C(C(N)=O)=C(O)[C@@]2(O)C(=O)C3=C(O)c4c(O)cccc4[C@@](C)(O)[C@H]3C[C@@H]12`, the “activation” value is -11.1% [at 17.1 µM].

As to `OC(O)C(Cl)(Cl)Cl`, the “activation” value was -8.96%.

Take `Clc1ccc(Cl)cc1`: the “activation” value is -2.29%.
